NOMO-1 viab: STK33 inhibitor candidate reducing NOMO-1 cell viability. NOMO-1 AML viability, CellTiter-Glo luminescence, 72 h. inhibition, % (no concentration beside the values). 37,000 tested, 7.5% active. AID 2330; in the data active = inhibition above about 80%; inconclusive = no clear call, values can overlap the other calls
STK33 inh: human STK33 kinase inhibition; 27,000 tested, 0.44% active; AID 2322; Q9BYT3; ADP-Glo luminescence, MBP substrate; inhibition, % at 12.5 µM; in the data active = inhibition above about 20%; inconclusive = no clear call, values can overlap the other calls
Target sequence (Q9BYT3 whole entry, looked up): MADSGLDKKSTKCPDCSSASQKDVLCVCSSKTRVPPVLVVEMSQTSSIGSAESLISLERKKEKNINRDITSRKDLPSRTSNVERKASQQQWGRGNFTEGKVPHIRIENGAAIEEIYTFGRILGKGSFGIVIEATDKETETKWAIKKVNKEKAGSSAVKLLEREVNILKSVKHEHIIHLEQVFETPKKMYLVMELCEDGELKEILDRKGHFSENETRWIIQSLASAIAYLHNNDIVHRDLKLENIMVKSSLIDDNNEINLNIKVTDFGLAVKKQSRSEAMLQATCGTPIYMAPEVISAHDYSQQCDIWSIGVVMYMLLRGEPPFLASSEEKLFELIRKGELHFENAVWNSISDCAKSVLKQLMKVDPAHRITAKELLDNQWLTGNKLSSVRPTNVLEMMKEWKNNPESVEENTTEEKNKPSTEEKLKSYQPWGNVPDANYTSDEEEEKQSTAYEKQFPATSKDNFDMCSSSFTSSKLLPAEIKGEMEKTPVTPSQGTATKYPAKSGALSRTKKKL
ID4 SMM: binds human ID4 protein on microarray | small molecule microarray, Flag-ID4 binding, fluorescence F/B | 31,000 tested, 1.2% active | calls only | AID 624137; call rule not given here;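 note: a binder raises fluorescence above local background on the spot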
p53 PUMA act: mutant p53 pathway reactivation. SW480 PUMA-promoter luciferase. activation, % at 9.98 µM. 28,000 tested, 1.5% active. AID 624151; in the data active = activation above about 52%; inconclusive = no clear call, values can overlap the other calls
* = called active by the depositor; i = inactive; ? = inconclusive; . = no result shown; + = active, no number. The sample as a whole holds a higher share of hits than the screen did.

SMILES	NOMO-1 viab	STK33 inh	ID4 SMM	p53 PUMA act
Cc1cc(C(=O)Nc2cccc3c2O[C@@H](CN(C)C(=O)NC2CCCCC2)[C@@H](C)CN([C@H](C)CO)C3=O)n(C)n1	20.1	.	i	12.9
C[C@@H]1CN([C@H](C)CO)C(=O)Cc2cc(NC(=O)Cc3cn(C)c4ccccc34)ccc2O[C@@H]1CN(C)Cc1ccc(Oc2ccccc2)cc1	115.8*	-0.9	.	.
C[C@H](NC(=O)C[C@H]1C=C[C@H](NC(=O)C2CC2)[C@H](CO)O1)c1ccccc1	.	.	i	.
COc1ccc(S(=O)(=O)Nc2ccc3c(c2)C(=O)N([C@H](C)CO)C[C@@H](C)[C@@H](CN(C)S(=O)(=O)c2cn(C)cn2)OCCCC[C@H](C)O3)cc1	.	.	.	10.8
COc1ccc(S(=O)(=O)Nc2cccc3c2O[C@@H](CN(C)Cc2ccc(C(=O)Nc4ccccc4N)cc2)[C@@H](C)CN([C@@H](C)CO)C3=O)cc1	112.2*	.	.	.
Cc1ccc(C)c(OCC(=O)Nc2cccc(-c3nc4ccccc4o3)c2)c1	10.5	-2.9	i	-3.9
C[C@H]1CN([C@@H](C)CO)C(=O)c2cccc(NS(C)(=O)=O)c2O[C@H]1CN(C)Cc1ccc(C(=O)Nc2ccccc2N)cc1	45.0	.	.	.
CN1C(=O)C(O)(CC(=O)c2ccccn2)c2cc(Br)ccc21 (stereo unspecified)	117.0*	-1.4	i	-14.9
C[C@H](CO)N1C[C@H](C)[C@@H](CN(C)Cc2ccc(C(=O)Nc3ccccc3N)cc2)Oc2c(NC(=O)c3nc4ccccc4s3)cccc2C1=O	110.3*	.	.	.
O=C(CC1(O)C(=O)N(Cc2ccc(Cl)cc2)c2ccc(Cl)cc21)c1ccccn1 (stereo unspecified)	114.6*	15.5	i	-0.3
C[C@@H]1CN([C@H](C)CO)C(=O)c2cccc(NS(=O)(=O)c3ccc(Cl)cc3)c2O[C@@H]1CN(C)Cc1ccc(C(=O)Nc2ccccc2N)cc1	125.6*	.	.	.
COc1ccc(S(=O)(=O)N(C)C[C@@H]2Oc3ccc(NC(=O)Nc4ccc(F)cc4)cc3CC(=O)N([C@H](C)CO)C[C@H]2C)cc1	14.6	-0.4	.	.
COc1ccc(C(=O)Nc2ccc(Cl)cc2)cc1S(=O)(=O)Nc1ccc(Cl)cc1	70.1	.	.	.
COc1ccc(NC(=O)Nc2ccc3c(c2)CC(=O)N([C@@H](C)CO)C[C@H](C)[C@@H](CN(C)Cc2ccc(C(=O)Nc4ccccc4N)cc2)O3)cc1	22.6	.	.	.
C[C@@H]1CN([C@H](C)CO)C(=O)c2cccc(NC(=O)c3nc4ccccc4s3)c2O[C@H]1CN(C)S(=O)(=O)c1ccccc1	46.6	.	.	.
Cc1cc(Cl)ccc1OC(C)C(=O)Nc1cccc(-c2nnc(-c3ccccc3)o2)c1 (stereo unspecified)	64.8	0.7	i	84.7*
C[C@@H]1CN([C@@H](C)CO)C(=O)c2cc(NC(=O)Nc3ccc4c(c3)OCO4)ccc2O[C@@H]1CN(C)Cc1ccc(C(=O)Nc2ccccc2N)cc1	108.2*	.	.	.
C[C@@H]1CN([C@H](C)CO)C(=O)c2cccc(NC(=O)c3nc4ccccc4s3)c2O[C@@H]1CN(C)S(=O)(=O)c1ccccc1	11.7	.	.	.
C[C@H]1CN([C@@H](C)CO)C(=O)c2cc(NC(=O)Nc3ccc(F)cc3)ccc2O[C@H]1CN(C)Cc1ccc(C(F)(F)F)cc1	52.1	-1.0	.	.
Cc1ccc(S(=O)(=O)Nc2cccc3c2O[C@@H](CN(C)S(=O)(=O)c2ccc(Cl)cc2)[C@@H](C)CN([C@@H](C)CO)C3=O)cc1	14.9	.	.	.
CC1CCC(C(C)C)C(NC(=O)c2cccc3ccccc23)C1 (stereo unspecified)	81.8*	.	.	.
O=c1[nH]c(=O)n(C2C[C@H](O)[C@@H](CO)O2)cc1C(F)(F)F (stereo partly specified)	108.2*	-1.4	.	.
CC(=O)N[C@@H](Cc1c[nH]c2ccccc12)C(N)=O	16.8	-1.3	i	.
COCCOC(=O)N1C(=O)[C@@]2(c3cc(C#CC4=CCCCC4)ccc31)[C@H](C(=O)N1CCN(c3ncccn3)CC1)[C@H]1C(=O)O[C@H](c3ccccc3)[C@H](c3ccccc3)N1[C@@H]2c1ccccc1OCCO	.	12.9	i	.
O=C(CCC(=O)c1ccc(Oc2ccccc2)cc1)Nc1cccnc1	22.9	-1.5	i	-3.2
SMILES	NOMO-1 viab	STK33 inh	ID4 SMM	p53 PUMA act
C=CCc1ccc(O[C@@H]2O[C@H](CO)[C@@H](O)[C@H](O)[C@H]2O)c(O[C@@H]2O[C@H](CO)[C@@H](O)[C@H](O)[C@H]2O)c1	120.0*	-2.0	.	-4.4
C[C@@H]1CN([C@@H](C)CO)C(=O)c2cc(NS(C)(=O)=O)ccc2O[C@@H](C)CCCCO[C@H]1CN(C)S(=O)(=O)c1cccs1	.	.	+	0.2
C[C@H]1CN([C@@H](C)CO)C(=O)c2cccc(NS(=O)(=O)c3ccc(Cl)cc3)c2O[C@H]1CN(C)Cc1ccc(C(=O)Nc2ccccc2N)cc1	117.7*	.	.	.
C[C@H]1CN([C@@H](C)CO)C(=O)c2cc(NC(=O)Nc3ccc(F)cc3)ccc2O[C@H]1CN(C)S(C)(=O)=O	-15.0	-0.9	.	.
CO[C@@H]1CN(C)C(=O)c2ccc(NC(=O)C3CCCCC3)cc2OC[C@@H](C)N(C)C[C@H]1C	.	.	i	.
COc1ccc(CN(C)C[C@@H]2Oc3c(NC(=O)Nc4ccc(C(F)(F)F)cc4)cccc3C(=O)N([C@H](C)CO)C[C@H]2C)cc1	104.5*	.	.	.
CCn1c(SCC(=O)Nc2ccccc2OC)nnc1-c1ccco1	-17.1	-4.6	i	6.2
CC1CC(=O)C2=C(C1)C(Cl)C(O)C1(O)C2C(=O)c2cccc(O)c2C1O (stereo unspecified)	101.3*	-0.8	i	-11.7
Nc1nnc(SCC(=O)Nc2cc(Cl)cc(Cl)c2)s1	-22.7	2.5	i	12.0
C[C@@H]1CN([C@@H](C)CO)C(=O)c2cccc(NC(=O)Nc3ccc(C(F)(F)F)cc3)c2O[C@H]1CN(C)Cc1ccc(C(=O)Nc2ccccc2N)cc1	128.0*	.	.	.
Cc1c(C(=O)Nc2cnccn2)oc2ccccc12	112.3*	-1.7	i	23.9
CN(C)C(=O)[C@]1(Cc2ccccc2)N=C(c2ccc(OCCCO)cc2)O[C@@H]1c1ccccc1	.	-1.0	.	.
NC(=O)[C@@H]1[C@H]2C(=O)O[C@H](c3ccccc3)[C@H](c3ccccc3)N2[C@H](c2ccc(OCCO)cc2)[C@@]12C(=O)Nc1ccc(C#CC3(O)CCCCCC3)cc12	.	22.1*	i	.
N#Cc1ccccc1NC(=O)CSc1ccccn1	27.5	.	.	.
O=c1c2ccccc2c(C=Nc2cccc(C(F)(F)F)c2)c(O)n1-c1ccccc1	106.5*	.	.	.
C[C@H](CO)N1C[C@H](C)[C@@H](CN(C)Cc2ccc(Oc3ccccc3)cc2)Oc2c(NC(=O)C3CCCCC3)cccc2C1=O	87.6*	.	.	.
C[C@@H]1CN([C@H](C)CO)C(=O)c2cc(NS(=O)(=O)c3cn(C)cn3)ccc2O[C@@H]1CN(C)Cc1ccc(Cl)c(Cl)c1	-5.3	.	.	.
COc1ccc(C(C)NC(=O)c2cc(-c3ccccn3)nc3ccc(Cl)cc23)cc1OC (stereo unspecified)	56.1	-1.7	i	-18.9
COc1ccc(NC(=O)Nc2ccc3c(c2)CC(=O)N([C@H](C)CO)C[C@@H](C)[C@@H](CN(C)S(=O)(=O)c2ccc(C)cc2)O3)cc1	14.4	-2.6	i	-4.9
CC(C)=CCc1c2c(c3occ(-c4ccc(O)cc4)c(=O)c3c1O)C=CC(C)(C)O2	106.6*	0.7	.	.
C=C1C(=O)O[C@H]2C1C[C@@H](OC(C)=O)[C@@]1(C)[C@@H](OC(C)=O)C[C@@H](OC(C)=O)C(=C)[C@H]21 (stereo partly specified)	120.4*	-0.6	.	.
O=C(c1ccc([N+](=O)[O-])cc1)n1nc(-c2ccc(Cl)cc2)nc1NCc1ccco1	?	-4.4	i	127.8*
